NALP1 inh: NALP1 inflammasome inhibitors in reconstituted yeast, colorimetric, S. cerevisiae, triplicate retest | S. cerevisiae NALP1/ASC/caspase-1 growth, X-gal OD620, 72 h | 0.61% of 280,000 active | AID 2071, 2009 | inhibition, % at 10 µM; in the data active means inhibition mostly above about 24%, no sharp cut-off; inactive means mostly below about 32%
tim23-1 inh: growth inhibitors of tim23-1 mutant yeast, primary screen, luminescence, uHTS | S. cerevisiae tim23-1 growth, BacTiter-Glo luminescence, 24 h | inhibition, % at 20 µM | 1.3% of 330,000 active;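 active means growth inhibition of the mutant yeast at or above 50%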;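 further: temperature-sensitive mutant grown at 25 °C; plate controls were DMSO-treated mutant yeast for no effect and medium wells lacking yeast for full effect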
SKKanGAS inh: S. pyogenes SKKanGAS growth inhibitors in kanamycin, primary screen, streptokinase expression inhibitor project, SKKanGAS strain, BacTiter-Glo luminescence. 6 h. inhibition, % at 7.5 µM. 1.3% of 300,000 active. AID 1662, 2009;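 active means mean replicate score, as percent of positive control median, at least 50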;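 further: strain carries kanamycin resistance gene driven by streptokinase promoter and grows in 40 µg/ml kanamycin; loss of luminescence reflects streptokinase promoter inhibition or plain growth inhibition; 0% = median of DMSO wells and 100% = positive control at its reference dose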
NLRP3 yeast inh: NALP3 inflammasome inhibitors in reconstituted yeast, primary screen, luminescence, uHTS | Yeast reconstituted NLRP3/ASC/caspase-1, beta-gal luminescence, 24 h | inhibition, % at 10 µM | 0.39% of 330,000 active;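 active means inhibition of 50% or more; inactive means inhibition below 50%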;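 further: plate controls were induced DMSO wells for no effect and uninduced yeast grown without galactose for full effect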
TIM10 inh: growth inhibitors of isogenic TIM10 control yeast, primary screen, counter-screen for tim10-1 yeast inhibitor project, luminescence, uHTS; S. cerevisiae TIM10 strain growth, BacTiter-Glo luminescence, 24 h; inhibition, % at 10 µM; 1.4% of 330,000 active; AID 463195, 2010;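 active means inhibition of 40% or more at the single tested concentration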;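 further: wild-type TIM10 isogenic control strain grown at permissive 25 °C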
tim10-1 inh: growth inhibitors of tim10-1 mutant yeast, primary screen, luminescence, uHTS; S. cerevisiae tim10-1 ts strain growth, BacTiter-Glo, 24 h; 2.2% of 330,000 active; inhibition, % at 20 µM;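 active means inhibition of at least 40%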;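 further: mutant grown at 25 °C; 0% = DMSO wells with yeast and 100% = wells holding no yeast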
Active calls of the source: *; · = no result shown. Sampled rows, rich in hits. Any-hit rate of the full collection: about 4.9%.

SMILES	NALP1 inh	tim23-1 inh	SKKanGAS inh	NLRP3 yeast inh	TIM10 inh	tim10-1 inh
Cc1ccc(NC(=S)N(CCN(C)C)Cc2cc3cc(C)ccc3[nH]c2=O)cc1	18*	-3	2	8	-6	13
Cc1[nH]c(C)c(S(=O)(=O)NCc2ccc(F)cc2)c1C(=O)N1CCCC1	16	-5	-1	-12	0	-14
Cc1c(CCC(=O)O)c(=O)oc2cc3occ(-c4ccc(Cl)cc4)c3cc12	-1	18	63*	20	21	19
O=C(COC(=O)CCN1C(=O)/C(=C\C=C\c2ccccc2)SC1=S)Nc1cc(F)ccc1F	4	36	2	2	27	37
Nc1ccc(-c2nc3nc(N)nc(N)c3nc2-c2ccc(N)cc2)cc1	24	-3	62*	16	-8	11
Cc1ccc(S(=O)(=O)/N=C2/NC(=O)/C(=C/c3ccc(Br)o3)S2)cc1	31	21	16	-1	5	19
OC(CN1CCN(c2ccccc2)CC1)Cn1c2ccccc2c2ccccc21 (stereo unspecified)	10	48	10	24	30	15
O=C(COC(=O)Cc1ccc(Br)cc1)NCc1ccc2c(c1)OCO2	·	5	·	13	-12	4
Cc1ccc(NS(=O)(=O)c2ccccc2F)cc1S(=O)(=O)N1CCCCCC1	·	24	·	19	14	20
Cc1oc(-c2ccccc2)nc1Cn1cccc1C1=NC(c2ccccc2)CO1 (stereo unspecified)	-16	19	69*	1	17	30
C=CCN(C(=O)Nc1ccc(OC)cc1)c1nnc(-c2ccncc2)s1	-6	14	-7	4	1	2
CC(/C=C/C(=O)c1ccc(C)cc1)=C\c1ccccc1	10	22	30	13	28	21
COc1ccccc1CNC(=O)COc1ccc(S(=O)(=O)N2CCCC2)cc1	-4	13	-11	20	13	-4
O=C(NCc1cccnc1)/C(=C\c1ccc(-c2cccc(Cl)c2)o1)S(=O)(=O)c1ccccc1	17	·	-6	·	·	·
CCCc1nc2oc3c(Cl)ncnc3c2c2c1CCCC2	9	43	53*	25	33	22
CCC(=O)N1CCc2cc(Br)cc(S(=O)(=O)N(C)c3ccc(OC)cc3OC)c21	-2	10	-4	-15	9	13
O=C(CC1Sc2ncnn2C1=O)Nc1ccc(Br)cc1 (stereo unspecified)	85*	30	-4	2	18	33
O=C(O)/C=C/C(=O)Nc1ccc(Oc2ccccc2)cc1	15	-5	-2	7	-5	-2
COc1ccc(C(=O)C2CCCN(Cc3cc(C)c(O)c(C)c3)C2)c(OC)c1 (stereo unspecified)	29	14	0	6	10	3
COc1ccccc1NC(=S)NC(=O)c1ccc(-c2ccc(Cl)cc2)o1	1	8	-13	8	9	17
COc1ccc([N+](=O)[O-])cc1N(CC(=O)N1CCOCC1)S(C)(=O)=O	42*	5	-1	8	0	6
CC(C)c1ccc(NC(=O)C(c2ccccc2)N(C)C(=O)CCc2c[nH]c3ccccc23)cc1 (stereo unspecified)	·	22	22	2	8	10
CSCC[C@H](NC(=O)[C@@H]1Cc2ccccc2CN1)C(=O)Nc1ccc2c(c1)OCO2	8	-8	0	9	0	4
COc1ccc(-c2cc(C(=O)N/N=C(\C)c3ccco3)c3ccccc3n2)c(OC)c1	9	8	54*	-7	5	16
C=CCn1c(COc2ccccc2)nnc1SCC(=O)N/N=C/c1ccc(C)cc1	-3	11	0	9	22	29
SMILES	NALP1 inh	tim23-1 inh	SKKanGAS inh	NLRP3 yeast inh	TIM10 inh	tim10-1 inh
COc1ccc(S(=O)(=O)NCC2CCCN(Cc3ccc(OC)cc3F)C2)cc1 (stereo unspecified)	7	-6	82*	4	3	-1
COc1cc(NS(=O)(=O)c2csc(C(N)=O)c2)cc(OC)c1	22	0	2	4	7	11
CCOc1ccc(NC(=O)CN(C)C(=O)C2CC(=O)N(c3ccc4c(c3)OCCO4)C2)cc1OCC (stereo unspecified)	·	-19	52*	9	-13	-34
CC1=C(C(=O)OCc2ccccc2)C(c2ccccc2OS(=O)(=O)c2ccccc2[N+](=O)[O-])NC(=O)N1CCCC(=O)O (stereo unspecified)	·	12	10	-6	0	9
CCN1CCCC1CN(Cc1cc2ccc(C)cc2[nH]c1=O)C(=S)Nc1ccccc1C(=O)OC (stereo unspecified)	37*	29	6	26	13	28
COc1cc(NC(C)CCc2ccccc2)cc(OC)c1OC (stereo unspecified)	14	15	2	12	1	-4
COCCNC(=S)NN(c1ccccc1)c1ccccc1	-16	16	2	-5	2	27
CC(C)(C#N)Nc1ccccc1	18*	8	-2	18	12	4
COc1ccc(CC(=O)Oc2ccc(C#N)cc2)cc1	16	20	-8	-19	11	19
Cc1c(CCC(=O)O)c(=O)oc2c(C)c3occ(-c4ccc(Cl)cc4)c3cc12	19	15	58*	6	4	22
Cc1ccc(C2C(/C=C3/SC(=S)NC3=O)=C(c3cccs3)Oc3ccccc32)cc1 (stereo unspecified)	-2	23	113*	8	17	27
CCc1ccc(S(=O)(=O)/N=C2\C=C(Nc3cccc(C(=O)O)c3)C(=O)c3ccccc32)cc1	-7	32	106*	33	27	23
COc1ccc2sc(-c3ccccc3OC)c(-c3ccc(OCCN(C)C)cc3)c2c1	·	41	·	·	25	3
Cc1ccc(S(=O)(=O)N2CCN(C(=O)CCC(=O)Nc3ccc(F)cc3F)CC2)cc1	·	9	·	17	8	12
C/C(=N\NC(=O)COc1ccccc1-c1ccccc1)c1ccccn1	-22	18	83*	35	16	35
COc1ccccc1OCC(=O)NCCSCc1ccc(Cl)cc1	64*	15	-1	21	-27	15
O=C(CCc1nc2ccccc2[nH]c1=O)OCC(=O)c1cccc2ccccc12	36*	·	·	·	·	·
c1ccc(C(c2c[nH]c3ccccc23)c2c[nH]c3ccccc23)nc1	3	18	76*	3	23	30
Cc1ccc(O)c(/C=N/NC(=O)Cc2ccc(Cl)cc2)c1	8	16	97*	30	0	-1
Cc1cc2oc(=O)cc(CN(C)Cc3ccccc3Cl)c2cc1C	7	-4	62*	13	-20	-2
Cc1ccc(OCCn2cc(/C=C(\C#N)C(=O)NCC3CCCO3)c3ccccc32)cc1C (stereo unspecified)	45*	23	16	19	18	20

Screening data deposited in PubChem BioAssay by several laboratories.
